# Screens (PubChem BioAssay)
# EWS-Fli inh: EWS/Fli transcriptional activity inhibition; hit rate 0.67% among 350,000; A673 NR0B1-luciferase reporter, viability-normalised; inhibition, % at 12.6 µM; AID 651661;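 active = mean inhibition of at least 50% after viability correction, with every replicate also passing that limit; inconclusive = mean reaches 50% but only one of two replicates passes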;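 also: firefly luciferase signal divided by Alamar Blue viability fluorescence both relative to DMSO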
# MITF TRPM1 inh: inhibitors of MITF-driven TRPM1 promoter in melanoma cells | hit rate 0.83% among 330,000 | AID 488899 | SK-MEL-5 TRPM1 promoter luciferase, 24 h | inhibition, % at 12.5 µM;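 active = mean inhibition across replicates of 60% or more, whatever share of single replicates reaches that level; inconclusive = some that reach 60%, reason not given; inactive = mean inhibition across replicates below 60%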
# esBAF inh: blocks esBAF chromatin remodeling in mouse ES cells. Bmi1-luciferase knock-in reporter, 24 h; 100% = twice the neutral-well signal. reporter increase, % at 12.5 µM. hit rate 2% among 350,000; in the data active = activation above about 40%; inconclusive = no clear call, values can overlap the other calls;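 also: 0% = median of the plate's neutral control wells and 100% = double that signal; a rise in the Bmi1 reporter signal indicates esBAF inhibition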
# Wnt act: activators of Wnt/beta-catenin signaling; Wnt/beta-catenin reporter cell assay, activator, plate reader; activation, % at 9.35 µM; hit rate 1.2% among 300,000; in the data active = activation above about 30%, passing the limit was not always enough; inconclusive = no clear call, values can overlap the other calls;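 also: 0% = neutral control wells and 100% = positive control wells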
# PAX8 reporter: PAX8 transcriptional activity inhibition; RMG-I TPO-luciferase reporter, SteadyGlo, 24 h; inhibition, % at 12.6 µM; hit rate 1.2% among 360,000;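 active = mean replicate inhibition at least 60% with every replicate also reaching 60%; inconclusive = only one of the two criteria is met; inactive = mean below 60% and not all replicates reaching 60%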;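 also: luciferase light reporting Pax8 driven TPO promoter activity; plate controls were median of neutral control wells for no effect and mitoxantrone controls for full effect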
# MITF act: MITF TRPM1 promoter activation in melanoma cells | SK-MEL-5 TRPM1-promoter luciferase, 24 h; % of positive control, neutral wells = 0 | activation, % at 12.5 µM | hit rate 0.75% among 300,000;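 active = mean activation of at least 80% with every replicate also reaching 80%; inconclusive = mean reaches 80% but some replicate falls short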;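 also: 0% = neutral control wells and 100% = parthenolide positive control wells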
# * = called active by the depositor; ? = inconclusive; . = no result shown. An excerpt weighted towards active compounds, which were near 4% of everything screened.
SMILES,EWS-Fli inh,MITF TRPM1 inh,esBAF inh,Wnt act,PAX8 reporter,MITF act
COc1ccc(/C(N)=N/OC(=O)C2CCCCC2)cc1OC,.,-78.3,51.3*,25.6,-138.4,88.1*
N#Cc1cccc(-c2ccc(C3[C@@H]4CN(S(=O)(=O)c5ccccc5)C[C@H]3N4)cc2)c1 (some centres undefined),-9.8,.,.,.,20.6,.
Clc1ccccc1CSc1nc2ccncc2[nH]1,-56.4,-63.2,?,38.9*,-87.8,66.6
CCOC(=O)C1(Cc2ccccc2)CCCN(C(=O)C=C(C)C)C1 (centres undefined),-95.1,-78.7,59.6*,4.0,-52.2,87.6*
Clc1cnc(N/N=C/c2cccs2)c(Cl)c1,.,-75.1,.,.,.,?
C[C@@H]1CN([C@@H](C)CO)C(=O)Cc2cc(NC(=O)Nc3cccc4ccccc34)ccc2O[C@@H]1CN(C)C(=O)Nc1ccc2c(c1)OCO2,-12.4,.,-4.5,.,8.5,.
C[C@@H]1CN([C@H](C)CO)C(=O)Cc2cc(NS(=O)(=O)c3cccs3)ccc2O[C@H]1CN(C)Cc1ccncc1,-2.1,.,-7.3,.,-7.8,.
C[C@@H]1CCCCO[C@@H](CN(C)Cc2ccc(Cl)c(Cl)c2)[C@@H](C)CN([C@@H](C)CO)C(=O)c2cc(NC(=O)Nc3ccc(C(F)(F)F)cc3)ccc2O1,-9.7,.,0.7,.,73.5*,.
Cc1cnc(NC(=O)c2nn(C)cc2[N+](=O)[O-])s1,16.3,?,.,-1.8,39.9,-72.8
COc1ccc(C(NC(C)=O)c2ccc3cccnc3c2O)c(OC)c1 (centres undefined),.,62.7*,-55.3,.,.,-60.0
O=C(Nc1cccc(Cl)c1)c1ccccc1NC(=O)C1CCCCC1C(=O)O (centres undefined),-9.3,-5.7,33.7,-1.8,-31.3,.
COc1ccc(NC(=O)c2ccc(-c3csc(C)n3)cc2)cc1,-97.6,-25.3,41.4*,6.4,2.1,.
C/C(=N\NC(=O)c1cccc(C)c1O)c1ccc(NC(=O)Cc2ccccc2)cc1,-24.8,-88.6,.,12.8,-128.5,92.1*
CCCNC(=O)N[C@H]1C=C[C@@H](CC(=O)NC2CCCCC2)O[C@@H]1CO,-0.4,.,-3.5,.,-2.7,.
Cc1noc(C)c1S(=O)(=O)N(C)C[C@@H]1Oc2ccc(NC(=O)Nc3ccc4c(c3)OCO4)cc2C(=O)N([C@@H](C)CO)C[C@@H]1C,-2.2,.,6.1,.,.,.
CCOc1ccc(N/C=C/C(=O)c2ccc3ccccc3c2)c([N+](=O)[O-])c1,.,-86.7,49.8*,5.3,.,77.8
O=C(O)c1ccc(-c2noc(-c3cccc(F)c3)n2)cc1,-71.4,-56.1,0.9,45.5*,-166.5,53.3
CCCCC(=O)N1CCCC(c2nc(-c3cccc(OC)c3)no2)C1 (centres undefined),-79.5,-32.8,8.2,9.1,-110.5,37.9
COc1cc(C=NNc2ccccc2)ccc1OC(=O)c1ccccc1,-7.9,.,40.9*,16.6,-16.1,.
NC(=O)c1cccc(-c2csc(C(O)c3cccc(Cl)c3)n2)c1 (centres undefined),15.7,.,3.6,-0.8,5.4,.
O=C(Nc1ccc(NC(=S)NC(=O)c2cccs2)cc1)c1ccccc1,.,-15.8,.,.,.,8.5
Cn1c(SCc2nc3ccccc3s2)nnc1-c1cccs1,.,-20.8,?,.,.,21.0
CC(C)(C)C(=O)Nc1cc2nn(-c3ccccc3)nc2cc1Cl,.,84.7*,-78.2,.,73.7*,-84.2
Cc1cccc(NC(=O)C(=O)NCC2CCCN2S(=O)(=O)c2cccs2)c1 (centres undefined),-1.7,.,42.4*,3.4,-12.5,.
Nc1nc(N)c2c(ccc3c2ccn3Cc2cccc([N+](=O)[O-])c2)n1,39.5,.,.,-3.0,117.0*,.
SMILES,EWS-Fli inh,MITF TRPM1 inh,esBAF inh,Wnt act,PAX8 reporter,MITF act
CC(=O)NS(=O)(=O)c1ccc(NC(=O)COc2ccc(C(=O)c3ccccc3)cc2)cc1,2.8,4.4,.,-0.8,75.3*,-2.3
COc1ccc(S(=O)(=O)N(C)C[C@H]2Oc3c(NC(=O)Nc4ccc5c(c4)OCO5)cccc3C(=O)N([C@@H](C)CO)C[C@H]2C)cc1,3.9,.,9.0,.,.,.
CC(=O)N(Cc1ccc(F)cc1)C1=C(NCCc2ccccc2)C(=O)c2ccccc2C1=O,.,104.0*,-71.7,-42.6,104.8*,-103.4
O=C(Nc1ccc2nc(-c3ccc4nc[nH]c4c3)[nH]c2c1)c1cccs1,.,10.3,4.3,-2.1,67.7*,-8.6
CN1[C@@H]2Cn3c(ccc(C4=CCCC4)c3=O)[C@H]1[C@@H](C(=O)N1CCOCC1)[C@@H]2CO,-6.1,.,3.1,.,-4.1,.
C[C@H]1CN([C@@H](C)CO)C(=O)Cc2cc(NC(=O)NC3CCCCC3)ccc2O[C@@H]1CN(C)C(=O)NC1CCCCC1,-6.8,.,-1.4,.,.,.
CCCN(C)C[C@H]1OCCCC[C@@H](C)Oc2ccc(NC(=O)Cc3ccccc3)cc2C(=O)N([C@@H](C)CO)C[C@H]1C,-0.9,.,-1.5,.,47.2,.
O=[N+]([O-])c1ccc(N/N=C/c2ccccc2O)cc1,-29.7,-29.0,68.7*,6.4,-192.0,35.1
COc1ccccc1N1CCN(C2=Nc3cccc4cccc2c34)CC1,-102.6,-94.8,37.7,-2.6,-123.4,94.6*
Cc1cccc(N/N=C/c2ccncc2)c1,-94.5,-121.2,37.2,13.3,-137.1,129.1*
O=[N+]([O-])c1cccc(/C=N/N2CCN(Cc3ccccc3)CC2)c1,-77.8,-61.4,38.7,0.3,-66.1,56.9
COc1ccccc1C#Cc1ccc2c(c1)O[C@H](CN(C)Cc1ccccc1)[C@H](C)CN([C@@H](C)CO)S2(=O)=O,8.4,.,-3.7,.,.,.
CC1CN(c2ccc([N+](=O)[O-])c(NCCOc3ccc(Cl)cc3)c2)CC(C)N1 (centres undefined),33.0,2.0,-2.7,-3.4,2.6,-6.6
COC(=O)Cn1c(=NC(=O)c2sc3ccccc3c2Cl)sc2cc(S(N)(=O)=O)ccc21,-3.9,8.7,.,-4.2,34.3,-6.3
Cc1ccc(N=Cc2cccc(O)c2O)c(C)c1,.,6.7,0.3,13.0,-25.5,.
C[C@@H]1CN([C@H](C)CO)C(=O)c2cccc(N(C)C)c2O[C@H]1CN(C)Cc1ccc(Oc2ccccc2)cc1,8.5,.,-2.5,.,18.2,.
Cc1ccc2c(Cl)cc(Cl)c(O)c2n1,6.4,72.9*,-21.8,-2.9,8.8,-70.3
COCCNC(=O)c1cc2oc3ccccc3c2n1C,.,-60.3,72.5*,16.8,-169.8,.
CCCC(=O)NC(c1ccc(C)cc1)c1ccc2cccnc2c1O (centres undefined),.,.,-53.3,.,.,.
N#C[C@H]1[C@@H](c2ccc(-c3cccc(F)c3)cc2)[C@H](CO)N1C(=O)NC1CCCC1,-4.1,.,2.2,.,5.6,.
O=C(Cc1ccccn1)N1CC(=O)N2[C@H](C1)[C@@H](c1ccc(C#CC3CCCC3)cc1)[C@@H]2CO,-5.1,.,.,.,.,.
COc1ccc(NC(=O)c2ccc(-c3ccccc3Cl)o2)cc1,-84.8,-113.8,30.1,24.0,-180.0,115.8*
CC(=O)O[C@@H]1C[C@H]2C(C)(C)C(=O)C=C[C@]2(C)[C@H]2CC[C@@]3(C)[C@H](c4ccoc4)OC(=O)[C@H]4O[C@]43[C@@]21C,12.9,12.3,15.9,-3.9,75.3*,-13.9
